What is called inhibition is the drop in the measured response relative to a control, in per cent.

Our source for the inhibition values is PubChem BioAssay.

SMILES strings stand for the structures. Active and inactive are the calls of the source. Unless noted, how the calls were made is not given here.

Tested on in the first assay: not listed separately
The assay is described as follows: human hepatoma cell viability loss – ATP luminescence, cytotoxicity control for P. falciparum antimalarial project, primary screen (AID 2303;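 active means inhibition above 50%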;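 further: 0% = DMSO wells and 100% = digitonin-killed cells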). The conditions noted are these: HepG2 viability, 24-48 h, at 10 µM, active compounds read high.
As for `Cc1ccc2[nH]c3c(c2c1)CC(C(=O)NCCC(C)C)NC31CCN(Cc2ccccc2)CC1` (stereo not given), the inhibition was 15% (inactive).

With `COc1ccc2nccc([C@@H](O)CN3CCC(NCc4cc5sccc5nc4C(F)(F)F)CC3)c2c1`, the inhibition is 22% (inactive).

`Cc1cc(C2CCN(CCCCNC(=O)c3ccc(-c4ccc(C(F)(F)F)cc4)cc3)CC2)c(C)cc1OCCOC1CCCCO1` (stereo not given): the inhibition was 30% (inactive).

`FC(F)(F)CNc1nc(Nc2ccc3ncccc3c2)nc2[nH]ccc12`: the inhibition was 37% (inactive).

In the case of `CCS[C@@H]1O[C@H](COC(=O)c2ccccc2)[C@H](OC(=O)c2ccccc2)[C@H](OC(=O)c2ccccc2)[C@H]1OC(=O)c1ccccc1`, the inhibition was 4% (inactive).

For `COc1ccc(S(=O)(=O)Nc2cc(C)cc(Br)c2OC)cc1N1CCN(C(=O)C(Cl)(Cl)Cl)CC1`, the inhibition was 9% (inactive).

`COc1ccc(NC(=O)c2ccc(OCCCCCCCOc3ccc(C(=O)Nc4ccc(OC)c(N5CCN(C)CC5)c4)cc3)cc2)cc1N1CCN(C)CC1`: the inhibition is 98% (active).

On to `CCOC(=O)C(C#N)NC(=O)C=Cc1ccccc1` (stereo not given), for which the inhibition is -7% (inactive).

Consider `CCC(=O)Nc1cc(=O)[nH]c2nc(-c3ccc(Cl)cc3)nn12`, for which the inhibition is 3% (inactive).

For the compound `COc1cccc(C2(c3cccc(OC)c3)N=C(N)N(CCCc3ccccc3)C2=O)c1`, the inhibition is 3% (inactive).

Consider `COc1ccc(CCN(C)CCCN2CCC(NC(=O)c3cccc4c(=O)c5ccccc5sc34)CC2)cc1OC`, for which the inhibition was 67% (active).

With `Oc1cccc(Nc2ccnc3cc(-c4cc5ccccc5o4)ccc23)c1`, the inhibition is 9% (inactive).

For `Cc1cccc2[nH]c(-c3cccc(-c4ccc(NC(=O)CN5CCN(C)CC5)cc4)c3)nc12`, the inhibition was 45% (inactive).

As for `Nc1ccc(-c2ccc3ccnc(N)c3c2)cc1`, the inhibition was 38% (inactive).

For the compound `Cn1cnc2c(SCc3ccccc3OCc3ccccc3)ncnc21`, the inhibition is 6% (inactive).

As for `O=C(Nc1ccc2c(c1)CCN2C1CCN(Cc2csc3ccccc23)C1)c1ccco1` (stereo not given), the inhibition is -5% (inactive).

As to `COc1ccc2cc(-c3nc(-c4c(Cl)cccc4Cl)[nH]c3-c3ccnc(NCCCN4CCCCC4C)c3)ccc2c1` (stereo not given), the inhibition was 19% (inactive).

On to `COc1cc(Cc2cnc(N)nc2N)cc(CC(C)O)c1O` (stereo not given), for which the inhibition was -2% (inactive).

In the case of `COc1ccc(N2CCN(CCCCNC(=O)c3ccc(NC(=O)c4cc(C(F)(F)F)cc(C(F)(F)F)c4)cc3)CC2)c(OC)c1`, the inhibition was 30% (inactive).

Regarding `Cc1ccc(C(=O)Nc2cccc(CN3CCCN(Cc4ccc(O)cc4)CC3)c2)cc1`, the inhibition was -4% (inactive).

As for `O=C(Nc1cccc(-c2cccc(-c3nc4ccc(C(F)(F)F)cc4[nH]3)c2)c1)c1csnn1`, the inhibition was 45% (inactive).

For `Cc1ccc(OCCCCON2C(N)=NC(N)=NC2(C)C)cc1C`, the inhibition was 61% (active).

For `CCOc1cc(NCCCNc2ncc([N+](=O)[O-])cc2C)nc2ccccc12`, the inhibition was 10% (inactive).

With `N#Cc1cccc(C(=O)Nc2cccc(-c3ccc(CN4CCCC4)cc3)c2)c1`, the inhibition is 11% (inactive).

`O=C(O)c1ccc(NC(=O)C2CC(=O)N(Cc3ccc(Cl)cc3)C(=Nc3ccc(Cl)cc3)S2)cc1` (stereo not given): the inhibition is -1% (inactive).

As to `CN1CCN(c2cc(-c3ccncc3)nc(-c3cccnc3)n2)CC1`, the inhibition is 13% (inactive).

Consider `COC(=O)c1cccc(CNCc2cccc(-c3cccc(-c4nc5ccc(C(F)(F)F)cc5[nH]4)c3)c2)c1`, for which the inhibition is 7% (inactive).

As to `O=C(Nc1cc(Cl)cc(Cl)c1)Nc1ccccc1C(=O)NC1CCCCC1`, the inhibition was 12% (inactive).

On to `COCCN1CCN(Cc2ccc(-c3ccc(-c4nc5ccc(F)cc5[nH]4)cc3)cc2)CC1`, for which the inhibition is 25% (inactive).

For `Cc1noc(-c2ccc3c(c2)CCN(CCC2CCC(NC(=O)/C=C/c4ccc(F)cc4)CC2)CC3)n1` (stereo not given), the inhibition is 44% (inactive).

Consider `O=S(=O)(NCCN1CCCC1)c1ccc(-c2cccc(CNCCc3cccs3)c2)s1`, for which the inhibition was 39% (inactive).

As for `CCSc1ccccc1CON1C(N)=NC(N)=NC1(C)C`, the inhibition was 62% (active).

Turning to `Cc1cccc2[nH]c(-c3cccc(-c4ccc(CN5CCN(CCO)CC5)cc4)c3)nc12`, the inhibition was 12% (inactive).

On to `Cn1cnc(CCNC(=O)c2cccc(-c3csc(-c4nc5ccccc5[nH]4)c3)c2)c1`, for which the inhibition is 33% (inactive).

In the case of `CC(C)(C)c1ccc(O)c(CNC2CCCCC2)c1`, the inhibition was 5% (inactive).

As to `O=[N+]([O-])c1ccc(CNCCCCCCNCc2ccc([N+](=O)[O-])c3ccccc23)c2ccccc12`, the inhibition was 88% (active).

As for `CN(C)Cc1ccc2cc(NC(=O)c3ccc(-c4ccc(Cl)cc4)cc3)ccc2n1`, the inhibition was 60% (active).

Turning to `CCN(CC)C(=O)C1CCN(C(C(=O)N2CCN(CC(=O)N3CCCC3)CC2)c2cc3ccccc3o2)CC1` (stereo not given), the inhibition was -11% (inactive).

For the compound `N#Cc1ccc(Sc2nnc(-c3ccccc3Cl)n2CC2CCCCC2)cc1[N+](=O)[O-]`, the inhibition is 30% (inactive).

As to `Oc1c(C(Nc2ccccn2)c2ccco2)cc(Cl)c2cccnc12` (stereo not given), the inhibition is 41% (inactive).

The target of another assay is L-lactate dehydrogenase (Plasmodium falciparum (isolate CDC / Honduras)) (UniProt Q27743). The assay can be described thus: PfLDH activity inhibition – cell lysate, 3D7 strain, counter-screen for P. falciparum growth inhibition project (AID 2304).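 Further: 0% = vehicle and 100% = reference inhibitor.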 As to conditions: P. falciparum 3D7 crude extract, LDH APAD/NBT absorbance; at 2 µM; active compounds read high. A general note: The purpose of a counterscreen is to sort out artefacts and off-target activity.
L-lactate dehydrogenase (Plasmodium falciparum (isolate CDC / Honduras)), sequence (Q27743 whole entry, looked up): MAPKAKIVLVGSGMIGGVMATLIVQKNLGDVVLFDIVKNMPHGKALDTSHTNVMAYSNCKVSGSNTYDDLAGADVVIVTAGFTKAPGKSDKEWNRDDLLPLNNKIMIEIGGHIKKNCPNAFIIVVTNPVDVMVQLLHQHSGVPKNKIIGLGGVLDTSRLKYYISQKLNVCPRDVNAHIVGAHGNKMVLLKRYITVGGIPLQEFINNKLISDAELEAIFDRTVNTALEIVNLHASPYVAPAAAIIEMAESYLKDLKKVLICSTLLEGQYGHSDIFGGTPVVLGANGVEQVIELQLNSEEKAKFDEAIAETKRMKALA
For `Cc1ccc2[nH]c3c(c2c1)CC(C(=O)NCCC(C)C)NC31CCN(Cc2ccccc2)CC1` (stereo not given), the inhibition was 6% (inactive).

Consider `COc1ccc2nccc([C@@H](O)CN3CCC(NCc4cc5sccc5nc4C(F)(F)F)CC3)c2c1`, for which the inhibition was 4% (inactive).

With `Cc1cc(C2CCN(CCCCNC(=O)c3ccc(-c4ccc(C(F)(F)F)cc4)cc3)CC2)c(C)cc1OCCOC1CCCCO1` (stereo not given), the inhibition is -7% (inactive).

As for `FC(F)(F)CNc1nc(Nc2ccc3ncccc3c2)nc2[nH]ccc12`, the inhibition is 0% (inactive).

On to `CCS[C@@H]1O[C@H](COC(=O)c2ccccc2)[C@H](OC(=O)c2ccccc2)[C@H](OC(=O)c2ccccc2)[C@H]1OC(=O)c1ccccc1`, for which the inhibition was 5% (inactive).

For the compound `COc1ccc(S(=O)(=O)Nc2cc(C)cc(Br)c2OC)cc1N1CCN(C(=O)C(Cl)(Cl)Cl)CC1`, the inhibition was 0% (inactive).

`COc1ccc(NC(=O)c2ccc(OCCCCCCCOc3ccc(C(=O)Nc4ccc(OC)c(N5CCN(C)CC5)c4)cc3)cc2)cc1N1CCN(C)CC1`: the inhibition was -5% (inactive).

With `CCOC(=O)C(C#N)NC(=O)C=Cc1ccccc1` (stereo not given), the inhibition is 6% (inactive).

For the compound `CCC(=O)Nc1cc(=O)[nH]c2nc(-c3ccc(Cl)cc3)nn12`, the inhibition was -11% (inactive).

As for `COc1cccc(C2(c3cccc(OC)c3)N=C(N)N(CCCc3ccccc3)C2=O)c1`, the inhibition was 4% (inactive).

`COc1ccc(CCN(C)CCCN2CCC(NC(=O)c3cccc4c(=O)c5ccccc5sc34)CC2)cc1OC`: the inhibition is 4% (inactive).

`Oc1cccc(Nc2ccnc3cc(-c4cc5ccccc5o4)ccc23)c1`: the inhibition was -1% (inactive).

As to `Cc1cccc2[nH]c(-c3cccc(-c4ccc(NC(=O)CN5CCN(C)CC5)cc4)c3)nc12`, the inhibition was -8% (inactive).

Take `Nc1ccc(-c2ccc3ccnc(N)c3c2)cc1`: the inhibition is -1% (inactive).

For the compound `Cn1cnc2c(SCc3ccccc3OCc3ccccc3)ncnc21`, the inhibition is -3% (inactive).

For the compound `O=C(Nc1ccc2c(c1)CCN2C1CCN(Cc2csc3ccccc23)C1)c1ccco1` (stereo not given), the inhibition was -2% (inactive).

`COc1ccc2cc(-c3nc(-c4c(Cl)cccc4Cl)[nH]c3-c3ccnc(NCCCN4CCCCC4C)c3)ccc2c1` (stereo not given): the inhibition is -1% (inactive).

Consider `COc1cc(Cc2cnc(N)nc2N)cc(CC(C)O)c1O` (stereo not given), for which the inhibition is -2% (inactive).

Turning to `COc1ccc(N2CCN(CCCCNC(=O)c3ccc(NC(=O)c4cc(C(F)(F)F)cc(C(F)(F)F)c4)cc3)CC2)c(OC)c1`, the inhibition is 2% (inactive).

Consider `Cc1ccc(C(=O)Nc2cccc(CN3CCCN(Cc4ccc(O)cc4)CC3)c2)cc1`, for which the inhibition was -3% (inactive).

As to `O=C(Nc1cccc(-c2cccc(-c3nc4ccc(C(F)(F)F)cc4[nH]3)c2)c1)c1csnn1`, the inhibition was 3% (inactive).

Turning to `Cc1ccc(OCCCCON2C(N)=NC(N)=NC2(C)C)cc1C`, the inhibition was -3% (inactive).

In the case of `CCOc1cc(NCCCNc2ncc([N+](=O)[O-])cc2C)nc2ccccc12`, the inhibition is 2% (inactive).

Turning to `N#Cc1cccc(C(=O)Nc2cccc(-c3ccc(CN4CCCC4)cc3)c2)c1`, the inhibition is 1% (inactive).

For `O=C(O)c1ccc(NC(=O)C2CC(=O)N(Cc3ccc(Cl)cc3)C(=Nc3ccc(Cl)cc3)S2)cc1` (stereo not given), the inhibition is -6% (inactive).

Take `CN1CCN(c2cc(-c3ccncc3)nc(-c3cccnc3)n2)CC1`: the inhibition is 3% (inactive).

On to `COC(=O)c1cccc(CNCc2cccc(-c3cccc(-c4nc5ccc(C(F)(F)F)cc5[nH]4)c3)c2)c1`, for which the inhibition was 6% (inactive).

Regarding `O=C(Nc1cc(Cl)cc(Cl)c1)Nc1ccccc1C(=O)NC1CCCCC1`, the inhibition is 4% (inactive).

Regarding `COCCN1CCN(Cc2ccc(-c3ccc(-c4nc5ccc(F)cc5[nH]4)cc3)cc2)CC1`, the inhibition is -2% (inactive).

Regarding `Cc1noc(-c2ccc3c(c2)CCN(CCC2CCC(NC(=O)/C=C/c4ccc(F)cc4)CC2)CC3)n1` (stereo not given), the inhibition was 3% (inactive).

Take `O=S(=O)(NCCN1CCCC1)c1ccc(-c2cccc(CNCCc3cccs3)c2)s1`: the inhibition is -2% (inactive).

With `CCSc1ccccc1CON1C(N)=NC(N)=NC1(C)C`, the inhibition is -3% (inactive).

Regarding `Cc1cccc2[nH]c(-c3cccc(-c4ccc(CN5CCN(CCO)CC5)cc4)c3)nc12`, the inhibition was -4% (inactive).

For the compound `Cn1cnc(CCNC(=O)c2cccc(-c3csc(-c4nc5ccccc5[nH]4)c3)c2)c1`, the inhibition is 0% (inactive).

Regarding `CC(C)(C)c1ccc(O)c(CNC2CCCCC2)c1`, the inhibition is -2% (inactive).

As for `O=[N+]([O-])c1ccc(CNCCCCCCNCc2ccc([N+](=O)[O-])c3ccccc23)c2ccccc12`, the inhibition was 0% (inactive).

With `CN(C)Cc1ccc2cc(NC(=O)c3ccc(-c4ccc(Cl)cc4)cc3)ccc2n1`, the inhibition is -1% (inactive).

As to `CCN(CC)C(=O)C1CCN(C(C(=O)N2CCN(CC(=O)N3CCCC3)CC2)c2cc3ccccc3o2)CC1` (stereo not given), the inhibition is -7% (inactive).

`N#Cc1ccc(Sc2nnc(-c3ccccc3Cl)n2CC2CCCCC2)cc1[N+](=O)[O-]`: the inhibition was 1% (inactive).

`Oc1c(C(Nc2ccccn2)c2ccco2)cc(Cl)c2cccnc12` (stereo not given): the inhibition is 1% (inactive).
